Where a name gives a salt, the structure may show the parent alone. Read-outs that look alike come from different tables or passages of the source.
Test system: thyroid hormone receptor (endogenous TRα and TRβ)
Design: species or system GH3-TRE-Luc (rat pituitary); GH3-TRE-Luc luciferase reporter, antagonist mode against 1 nM T3, loss of signal, qHTS
[1] = read-out: Average AC50 (uM) GH3-TRE-Antag, antagonist mode, 1 nM T3, no GH3 cytotoxicity hit, Average AC50 (uM) GH3-TRE-Antag, 24 h
[2] = read-out: Average AC50 (uM) GH3-TRE-Antag, antagonist mode, 1 nM T3, no GH3 cytotoxicity hit

Compound	AC50 [1] [µM]	AC50 [2] [µM]
CCCCCCCCn1cc[n+](C)c1 [1-Methyl-3-octylimidazolium chloride]	28.9	
Nc1c2c(nc3ccccc13)CCCC2 [1,2,3,4-Tetrahydro-9-acridinamine hydrochloride]	92.1	
CCCCCCCCCCCCOS(=O)(=O)O [Ammonium dodecyl sulfate]	80.2	
CC(C)c1c(C(=O)Nc2ccccc2)c(-c2ccccc2)c(-c2ccc(F)cc2)n1CC[C@@H](O)C[C@@H](O)CC(=O)O [Atorvastatin calcium]	14.2	
O=C(Nc1ccccc1)c1ccccc1O [Salicylanilide]		48.9
CC(C)NCC(O)COc1ccc(CCOCC2CC2)cc1 (stereo not drawn) [Betaxolol]		39.4
CC(=O)c1c(C)cc(C(C)(C)C)cc1C [4'-tert-Butyl-2',6'-dimethylacetophenone]		48.7
C/C=C(/CC[C@@H](C)[C@H]1CC[C@H]2C3=CC[C@H]4[C@H](C)[C@@H](O)CC[C@]4(C)[C@H]3CC[C@]12C)C(C)C [Sitosterol alpha1]		40.6
Cc1cc(C(C)(C)C)cc(C)c1CC1=NCCN1 [Xylometazoline hydrochloride]		11
NC(=S)NC(N)=S [2,4-Dithiobiuret]		45
CCCC1O[C@@H]2C[C@H]3[C@@H]4CCC5=CC(=O)C=C[C@]5(C)[C@H]4[C@@H](O)C[C@]3(C)[C@]2(C(=O)CO)O1 (stereo partly drawn) [Budesonide]		> 50
Nc1ccccc1N [1,2-Phenylenediamine dihydrochloride]		92.5
Nc1c(Br)cc(Br)cc1CN[C@H]1CC[C@H](O)CC1 [Ambroxolhydrochloride]		24.9
C[C@]12CC[C@@H]3c4ccc(O)cc4CC[C@H]3[C@@H]1CCC2=O [Estrone]		0.0388
COC(=O)N(C(=O)N1CO[C@@]2(C(=O)OC)Cc3cc(Cl)ccc3C2=N1)c1ccc(OC(F)(F)F)cc1 [Indoxacarb]		9.12
CCCCCCCCCC(C)C=O (stereo not drawn) [2-Methylundecanal]		40.2
Nc1cc(Cl)c(N)c(Cl)c1 [2,6-Dichloro-1,4-benzenediamine]		78
CC(C(=O)O)c1ccc(N2Cc3ccccc3C2=O)cc1 (stereo not drawn) [Indoprofen]		7.85
O=C(O)C(F)(F)C(F)(F)C(F)(F)C(F)(F)C(F)(F)C(F)(F)C(F)(F)C(F)(F)F [Perfluorononanoic acid]		71.7
CCCCCCCCCCCCCC(=O)O [Tetradecanoic acid]		52.3
Nc1ccc(N)c(Cl)c1 [2-Chloro-1,4-diaminobenzene sulfate]		50.5
Cc1c(F)c(F)c(COC(=O)[C@H]2[C@@H](/C=C(\Cl)C(F)(F)F)C2(C)C)c(F)c1F (racemic) [Tefluthrin]		59.6
COC(=O)[C@@H]1[C@H]2C[C@H]3c4[nH]c5ccccc5c4CCN3C[C@@H]2CC[C@@H]1O [Yohimbine]		43.8
CCCCCCn1cc[n+](C)c1 [1-Hexyl-3-methylimidazolium bromide]	47.7	
Cl/C(=C\n1cncn1)c1ccc(Cl)cc1Cl [Loreclezole hydrochloride]		18.3
CCOc1ccc2[nH]cc(C(=O)NCc3ccccc3)c(=O)c2n1 [CP-457920]		45.2

Compound	AC50 [1] [µM]	AC50 [2] [µM]
CC1(C)C2=CCCC(C)(C)[C@]23CC[C@H]1C3 [(-)-Isolongifolene]		54.9
C[C@]12CC[C@H](O)CC1=CC[C@@H]1[C@@H]2CC[C@]2(C)C(=O)CC[C@@H]12 [Dehydroepiandrosterone]		> 50
CC(=O)[C@H]1CC[C@H]2[C@@H]3CC=C4C[C@@H](O)CC[C@]4(C)[C@H]3CC[C@]12C [Pregnenolone]		11.6
COCC(C)N(C(=O)CCl)c1c(C)csc1C (stereo not drawn) [Dimethenamid]		> 50
c1ccc2c(c1)ccc1ncccc12 [Benzo(f)quinoline]		> 90
CCCCN(CCCC)C(=O)N(CCCC)CCCC [1,1,3,3-Tetrabutylurea]		22.2
Cc1ccc2oc(CN(Cc3ccccc3)C(=O)Nc3c(F)cc(F)cc3F)c(-c3ccc(Cl)cc3)c2c1 [FR145237]		4.47
Cc1cc(Nc2ccccc2C(=O)O)ccc1Cl [2-[(4-Chloro-3-methylphenyl)amino]benzoic acid]		16.1
C#C[C@]1(O)CC[C@H]2[C@@H]3CCC4=CC(=O)CC[C@@H]4[C@H]3C(=C)C[C@@]21CC [Etonogestrel]		19.5
Cc1ccc(-n2nc(C(C)(C)C)cc2NC(=O)Nc2ccc(OCCN3CCOCC3)c3ccccc23)cc1 [Doramapimod]		45.9
N=C(N)NC(=O)c1nc(Cl)c(N)nc1N [Amiloride hydrochloride]	56.7	
COc1ccc(/C=C/C(=O)Nc2ccccc2C(=O)O)cc1OC [Tranilast]		12.3
CCCC(=O)N1CCCN(c2nc(N)c3cc(OC)c(OC)cc3n2)CC1 [Bunazosin hydrochloride]		47.9
N=c1c[n+](N2CCOCC2)[n-]o1 [3-Morpholinosydnonimine hydrochloride]		52.1
COc1cc2c(cc1N)oc1ccccc12 [2-Methoxy-3-aminodibenzofuran]		84.6
CCCCC(CC)COC(=O)c1ccccc1C(=O)O (stereo not drawn) [MEHP]		70.2
NC(=O)N(O)[C@@H]1C=C[C@H](Oc2cccc(Oc3ccc(F)cc3)c2)C1 [CJ-013790]		81.3
CC(C(=O)O)c1ccc2c(c1)CC(=O)c1ccccc1S2 (stereo not drawn) [Zaltoprofen]		29.1
CCCCCCn1cc[n+](C)c1 [1-Hexyl-3-methylimidazolium hexafluorophosphate]	53.8	
CCCCCC[n+]1ccccc1 [1-Hexylpyridinium trifluoromethanesulfonate]	45.4	
CC(C)n1c(/C=C/[C@H](O)C[C@H](O)CC(=O)O)c(-c2ccc(F)cc2)c2ccccc21 [Fluvastatin sodium]	39.3	
CCCCCCCCCCCCOS(=O)(=O)O [Sodium dodecyl sulfate]	> 50	
CCCCCCn1cc[n+](C)c1 [1-Hexyl-3-methylimidazolium tetrafluoroborate]	56.1	
Nc1ccc2cc3ccc(N)cc3nc2c1 [Proflavin hemisulfate]	4.93	
OCCOCCN1CCN(C2=Nc3ccccc3Sc3ccccc32)CC1 [Quetiapine]	34	
Cc1cc(O)c2c(O)c3c(O)cccc3cc2c1 [Chrysarobin]		28.1

Compound	AC50 [1] [µM]	AC50 [2] [µM]
CCCCOc1cc(C(=O)OCCN(CC)CC)ccc1N [Benoxinate hydrochloride]		11.8
C/C(=C\c1csc(C)n1)[C@@H]1C[C@@H]2O[C@]2(C)CCC[C@H](C)[C@H](O)[C@@H](C)C(=O)C(C)(C)[C@@H](O)CC(=O)O1 [Epothilone B]		0.0109
CC/C=C\CC/C=C/C(OCC)OCC [(2E,6Z)-1,1-diethoxynona-2,6-diene]		61.1
C[C@]12C=CC(=O)N[C@@H]1CC[C@@H]1[C@@H]2CC[C@]2(C)[C@@H](C(=O)Nc3cc(C(F)(F)F)ccc3C(F)(F)F)CC[C@@H]12 [Dutasteride]		3.44
CCCCNC1CC(C)(C)NC(C)(C)C1 [N-Butyl-2,2,6,6-tetramethylpiperidin-4-amine]		60.2
Nc1ccc2cc3ccc(N)cc3nc2c1 [Proflavin hydrochloride]	3.25	
CO[C@H]1O[C@@H]2O[C@@]3(C)CC[C@H]4[C@H](C)CC[C@@H]([C@H]1C)[C@@]24OO3 [Artemether]		> 50
O=S(=O)(O)c1ccccc1/C=C/c1ccc(-c2ccc(/C=C/c3ccccc3S(=O)(=O)O)cc2)cc1 [Disodium 4,4'-bis(2-sulfostyryl)biphenyl]		26.4
CNC(=O)c1ccccc1Sc1ccc2c(/C=C/c3ccccn3)n[nH]c2c1 [Axitinib]		0.777
CC/C=C/CCCCCCCCC1CC(=O)OC1=O (stereo not drawn) [(Tetrapropenyl)succinic anhydride]		65.5
c1ccc(P(c2ccccc2)c2ccccc2)cc1 [Triphenylphosphine]		> 90
CCCN1C[C@H](CSC)C[C@@H]2c3cccc4[nH]cc(c34)C[C@H]21 [Pergolide methanesulfonate]		10.1
CCCCC(CC)COC(=O)c1ccc(N(C)C)cc1 (stereo not drawn) [2-Ethylhexyl 4-(dimethylamino)benzoate]		47.2
CCOC(=O)Cn1cccc1-c1nc(-c2ccc(OC)cc2)c(-c2ccc(OC)cc2)s1 [Pamicogrel]		14.5
O=c1oc2c(O)c(O)cc3c(=O)oc4c(O)c(O)cc1c4c23 [Ellagic acid]		12.9
CCCCCCCCCCCC(=O)O [Dodecanoic acid]		68.4
CCN(CC)C(=O)C(C)Oc1cccc2ccccc12 (stereo not drawn) [Napropamide]		74.1
CC(C)(O)C(=O)Nc1ccc([N+](=O)[O-])c(C(F)(F)F)c1 [Hydroxyflutamide]		> 70
CCC(=O)Oc1ccc(/C(CC)=C(\CC)c2ccc(OC(=O)CC)cc2)cc1 [Diethylstilbestrol dipropionate]		56.1
CC(=O)Oc1ccc(C2(c3ccc(OC(C)=O)cc3)C(=O)Nc3ccccc32)cc1 [Oxyphenisatin acetate]		> 50
O=C1c2ccccc2-c2n[nH]c3cccc1c23 [SP600125]		11.6
O=C(CCCN1CCC(O)(c2ccc(Br)cc2)CC1)c1ccc(F)cc1 [Bromperidol]		12.9
CCCCOC(=O)/C=C\C(=O)OCCCC [Dibutyl maleate]		37.6
NNC(N)=S [Thiosemicarbazide]		59.3
CN(C)C(=O)Nc1ccc(Oc2ccc(Cl)cc2)cc1 [Chloroxuron]		64.2
CC1(C)CC/C(=C\c2ccc(Cl)cc2)C1(O)Cn1cncn1 (stereo not drawn) [Triticonazole]		> 90
